Screening data from PubChem.
PolyA inh – polyadenylation inhibitors in yeast reporter cells, primary screen, luminescence, S. cerevisiae. 300,000 compounds, 0.02% hits. S. cerevisiae SKY197-pL101 polyadenylation reporter, beta-gal luminescence; efflux-impaired pdr1/pdr3 knockout yeast; score 100 = 6 SD above DMSO. activity score, % at 12 µM;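 active = lowest replicate activity score at least 50, where 100 means six control SD above control mean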;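 also: yeast exposed to compound for 9 h at 30 °C; higher score means more reporter readthrough which indicates perturbed polyadenylation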
NALP3 yeast inh – NALP3 inflammasome inhibitors in reconstituted yeast, primary screen, luminescence, uHTS | 330,000 compounds, 0.39% hits | inhibition, % at 10 µM | AID 2825, 2010 | Yeast reconstituted NLRP3/ASC/caspase-1, beta-gal luminescence, 24 h;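 active = inhibition of 50% or more; inactive = inhibition below 50%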;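 also: plate controls were induced DMSO wells for no effect and uninduced yeast grown without galactose for full effect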
NALP1 inh – NALP1 inflammasome inhibitors in reconstituted yeast, colorimetric, S. cerevisiae, triplicate retest | S. cerevisiae NALP1/ASC/caspase-1 growth, X-gal OD620, 72 h | inhibition, % at 10 µM | 280,000 compounds, 0.61% hits; in the data active = inhibition mostly above about 24%, no sharp cut-off; inactive = mostly below about 32%
HDAC3 inhib – HDAC3 deacetylase inhibitors, primary screen, biochemical, fluorescence, cell-free homogeneous | Histone deacetylase 3 (Homo sapiens), O15379 | recombinant HDAC3, fluorogenic peptide/trypsin coupled | inhibition, % at 8.3 µM | 320,000 compounds, 0.15% hits; in the data active = inhibition above about 26%, passing the limit was not always enough
GASC-1 inh – inhibitors of GASC-1 histone demethylase, primary screen, biochemical, fluorescence, DELFIA europium; AID 2099, 2009; 330,000 compounds, 0.069% hits; inhibition, % at 2.35 µM; Lysine-specific demethylase 4C (Homo sapiens), Q9H3R0; GST-JMJD2C(1-420) H3K9me3 demethylation;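 active = more than half of a compound's replicate wells show inhibition beyond 50%, single wells judged on their own value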;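 also: signal counts dimethyl H3K9 product captured on neutravidin plate; 0% = median of DMSO wells and 100% = 0.3 times that DMSO median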
Target sequence (Q9H3R0 1-420 limits assumed): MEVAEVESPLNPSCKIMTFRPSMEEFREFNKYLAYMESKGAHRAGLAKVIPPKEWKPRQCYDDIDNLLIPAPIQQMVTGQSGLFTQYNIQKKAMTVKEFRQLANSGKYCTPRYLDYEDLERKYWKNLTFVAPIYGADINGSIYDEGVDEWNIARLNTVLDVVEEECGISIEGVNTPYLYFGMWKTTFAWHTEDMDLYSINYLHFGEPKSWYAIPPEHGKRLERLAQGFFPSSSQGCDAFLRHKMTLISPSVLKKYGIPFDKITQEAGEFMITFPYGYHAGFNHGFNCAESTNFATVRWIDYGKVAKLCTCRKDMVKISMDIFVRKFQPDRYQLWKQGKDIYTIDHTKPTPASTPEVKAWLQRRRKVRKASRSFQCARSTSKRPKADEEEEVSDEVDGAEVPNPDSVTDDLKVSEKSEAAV
Efflux pump mplx – inhibitors of Candida efflux pumps in yeast, primary screen, S. cerevisiae, Nile Red, multiplex; S. cerevisiae Candida pump triplex; inhibition, % at 10 µM; 330,000 compounds, 0.44% hits; AID 485275, 2010;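 active = plate passing quality check with inhibition over a set limit, or well fluorescence over plate mean plus 4 SD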;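 also: Nile Red retained in pooled yeast measured as flow cytometry median fluorescence; 0% = buffer negative control and 100% = Enniatin B positive control; higher means more Nile Red kept so more efflux inhibition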
NALP3 confirm – NALP3 inhibitors retested in yeast, confirmation, luminescence, single concentration; yeast expressing human NALP3; shares compounds with NALP3 yeast inh; inhibition, % at 10 µM; 1,300 compounds, 81% hits; in the data active = inhibition above about 48%
Casp1 ASC ctr – CASP1-PYCARD signaling inhibition in yeast, confirmatory test, counterassay for NLRP3 inhibitor program, one-dose. shares compounds with NALP3 yeast inh. yeast expressing Caspase-1-ASC, luminescence counter screen. inhibition, % at 10 µM. 1,000 compounds, 66% hits. AID 488784, 2010
NALP3 retest – NALP3 inhibitors in yeast, repeat test, confirmation, luminescence, single concentration, retest; shares compounds with NALP3 yeast inh; yeast expressing human NALP3, luminescence read-out; inhibition, % at 10 µM; 1,000 compounds, 53% hits; AID 488794, 2010
* marks the source's active call; other numbers are inactive results; ! = a repeat was not active. Rows were chosen to be rich in hits. Some 1.5% of all compounds tested hit in one or more screens of this group. Rule as the data show it, unless noted: active = inhibition above about 50%; inactive = the rest.

`CCCC[n+]1ccn(C2=C([O-])c3ccccc3C(=O)/C2=N\S(=O)(=O)c2ccccc2)c1` gave PolyA inh 14, NALP3 yeast inh -4, NALP1 inh 0, HDAC3 inhib -2, GASC-1 inh -5 and Efflux pump mplx 0.
`O=C(CSc1nnc(CNC(=O)c2c(F)cccc2F)o1)NCc1ccc(F)cc1` gave PolyA inh -4, NALP3 yeast inh 2, NALP1 inh 13, HDAC3 inhib -2, GASC-1 inh 1 and Efflux pump mplx 0.
For Cn1c(SCc2ccc(Br)cc2)nc2ccccc2c1=O the results were PolyA inh 2, NALP3 yeast inh 33, NALP1 inh 22, HDAC3 inhib -4, GASC-1 inh -8 and Efflux pump mplx 0.
Screening CCOCCCN(C(=O)c1snc(C(N)=O)c1N)C(C(=O)NC1CCCC1)c1ccc(O)cc1 (centres undefined) returned PolyA inh -6, NALP3 yeast inh 14, NALP1 inh 0, HDAC3 inhib 0, GASC-1 inh 5 and Efflux pump mplx 0.
Screening CCCCOc1ccc(C(=O)NNC(=O)C2C3C=CC(C3)C2C(=O)O)cc1 (centres undefined) returned PolyA inh -12, NALP3 yeast inh 1, NALP1 inh 16, HDAC3 inhib -2, GASC-1 inh 2 and Efflux pump mplx 0.
`Cc1cc(C)nc(SCC(=O)NC2CCCCC2C)n1` (centres undefined) gave PolyA inh 10, NALP3 yeast inh 21, GASC-1 inh -6 and Efflux pump mplx 0.
For Cn1c(N)c(C(=O)CSc2nnc(NC3CCCCC3)s2)c(=O)n(C)c1=O the results were NALP3 yeast inh 11.
COc1ccc(S(=O)(=O)n2nc(OC(=O)c3ccccc3)cc2N)cc1 was read as PolyA inh -14, NALP3 yeast inh 5, NALP1 inh 16, HDAC3 inhib 54*, GASC-1 inh -1 and Efflux pump mplx 0.
For COc1ccc(S(=O)(=O)Nc2cccc3c2O[C@H](CN(C)Cc2ccc(-c4ccccc4)cc2)[C@@H](C)CN([C@H](C)CO)C3=O)cc1 the results were NALP3 yeast inh 13, HDAC3 inhib 20, GASC-1 inh -4 and Efflux pump mplx 0.
For CCN(CC)c1ccc2c(Cl)cc(=O)oc2c1 the results were PolyA inh -21, NALP3 yeast inh 58*, NALP1 inh 12, HDAC3 inhib -19, GASC-1 inh -24, Efflux pump mplx 0, NALP3 confirm 53*, Casp1 ASC ctr 59* and NALP3 retest 44.
C[C@H](CO)N1C[C@H](C)[C@@H](CN(C)S(=O)(=O)c2ccc(F)cc2)Oc2c(NC(=O)Nc3ccc(C(F)(F)F)cc3)cccc2C1=O was read as NALP3 yeast inh 19, HDAC3 inhib 19, GASC-1 inh -24 and Efflux pump mplx 0.
`O=C(Nc1cccc(O)c1)c1noc2c1CCc1ccccc1-2` gave PolyA inh -19, NALP3 yeast inh 63*, NALP1 inh 50, HDAC3 inhib 3, GASC-1 inh 6, Efflux pump mplx 0, NALP3 confirm 58*, Casp1 ASC ctr 52* and NALP3 retest 57*.
Screening COc1cccc(C(=O)N2CCC(C(=O)NCc3ccco3)CC2)c1 returned PolyA inh 1, NALP3 yeast inh 8, NALP1 inh -17, HDAC3 inhib -3, GASC-1 inh -13 and Efflux pump mplx 0.
For CC1CCc2nc3sc4c(c3c(N)c2C1)CCCC4 (centres undefined) the results were PolyA inh -8, NALP3 yeast inh 59*, NALP1 inh 74*, HDAC3 inhib -1, GASC-1 inh -3, Efflux pump mplx -7 and NALP3 confirm -22.
Screening O=c1cc(-c2ccc(O)cc2)oc2ccc3ccccc3c12 returned NALP3 yeast inh 61*, HDAC3 inhib -4, GASC-1 inh 17, Efflux pump mplx 0, NALP3 confirm 81*, Casp1 ASC ctr 58* and NALP3 retest 54*.
Screening COc1ccccc1C(=O)NNC(=O)C1CCCO1 (centres undefined) returned PolyA inh 13, NALP3 yeast inh 15, NALP1 inh 12, HDAC3 inhib -4, GASC-1 inh 3 and Efflux pump mplx 0.
For CC(C)(C)N/C=C(\C#N)S(=O)(=O)c1ccc(Br)cc1 the results were PolyA inh 4, NALP3 yeast inh 9, NALP1 inh -26, HDAC3 inhib 9, GASC-1 inh -12 and Efflux pump mplx 0.
`O=C(Nc1ccc2c(c1)OCCO2)c1cccc(Cl)c1` gave PolyA inh 9, NALP3 yeast inh 53*, NALP1 inh 17, HDAC3 inhib 0, GASC-1 inh -2, Efflux pump mplx 0, NALP3 confirm 70*, Casp1 ASC ctr 46 and NALP3 retest 42.
Screening Cc1cccc(NC(=O)c2cc3ccccc3o2)c1 returned PolyA inh -8, NALP3 yeast inh 54*, NALP1 inh 10, HDAC3 inhib 3, GASC-1 inh 5, Efflux pump mplx 0, NALP3 confirm 72*, Casp1 ASC ctr 59* and NALP3 retest 52*.
CC(=O)Cn1cnc2sc(-c3ccccc3)cc2c1=O was read as PolyA inh -15, NALP3 yeast inh 16, NALP1 inh 4, HDAC3 inhib 1, GASC-1 inh 3 and Efflux pump mplx 0.
For Cn1nc(-c2ccccc2)cc1NS(=O)(=O)c1ccccc1 the results were PolyA inh 11, NALP3 yeast inh -2, NALP1 inh 10, HDAC3 inhib -2, GASC-1 inh 3 and Efflux pump mplx 0.
For CN1CCc2cccc3c2[C@H]1Cc1ccc(O)c(O)c1-3 the results were PolyA inh 1, NALP3 yeast inh 52*!, NALP1 inh 101*, HDAC3 inhib 1, GASC-1 inh inconclusive, Efflux pump mplx 0, NALP3 confirm 59*, Casp1 ASC ctr 24 and NALP3 retest 28.
